Measurements published in PubChem BioAssay.
The source made the active and inactive calls.

Tests used:
[1] = binders of probe aFSTL3 on microarray, primary screen, stem cell growth factor project, biochemical, small-molecule microarray, fluorescence 635/667 (AID 1064); conditions: higher = more signal;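 further: measures binding of the biotinylated anti-FSTL3 antibody to printed compounds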
[2] = binders from COS7 lysate, DM2A8 probe, primary screen, torsin A project, cell lysate, small-molecule microarray, fluorescence 635/667 (AID 1065); conditions: higher = more signal, COS7 lysate expressing mutant human TOR1A
[3] = binders of probe aFGF2 on microarray, primary screen, stem cell growth factor project, biochemical, small-molecule microarray, fluorescence 635/667 (AID 1067); conditions: higher = more signal;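 further: measures binding of biotinylated aFGF2 protein to printed compounds on slides; z-score merges feature fluorescence and signal-to-noise across triplicate slides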
[4] = binders of probe aFGF10 on microarray, primary screen, stem cell growth factor project, biochemical, small-molecule microarray, fluorescence 635/667 (AID 1071); conditions: higher = more signal;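 further: score merges 667 nm spot intensity and signal to noise from triplicate slides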
[5] = molecular target: Neurogenic locus notch homolog protein 2 (Homo sapiens) (UniProt Q04721); assay: Notch2 binders on small-molecule microarrays, primary screen, biochemical, small-molecule microarray, 635 nm fluorescence, stem cell growth factors (AID 1073); conditions: Notch2 binding, higher = more signal
[6] = molecular target: Pro-neuregulin-1, membrane-bound isoform (Homo sapiens) (UniProt Q02297); assay: NRG1 binders on small-molecule microarrays, primary screen, psychiatric disease protein project, biochemical, small-molecule microarray, fluorescence 635/667 (AID 1075); conditions: NRG1 binding, 635 nm fluorescence, higher = more signal;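 further: score combines 667 nm spot fluorescence with signal to noise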
[7] = system: Neuregulin-1 EGF-like domain; assay: binders of neuregulin-1 EGF-like domain, primary screen, biochemical, small-molecule microarray, 635 nm fluorescence (AID 1081); conditions: small-molecule microarray binding, higher = more signal;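 further: binding of the protein to compounds printed on small-molecule microarray slides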
[8] = FRG1 promoter luciferase signal modulators, primary screen, FRG1 inhibition for FSHD, cell-based, C2C12 myotubes, firefly/Renilla luciferase, luminescence (AID 1084); conditions: higher = more signal, called active from +8 up or from −8 down
[9] = binders of probe aFST on microarray, primary screen, stem cell growth factor project, biochemical, small-molecule microarray, fluorescence 635/667 (AID 1086); conditions: higher = more signal;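 further: score merges 667 nm fluorescence with signal-to-noise of each printed compound spot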
[10] = binders of probe aHhip on microarray, primary screen, stem cell growth factor project, biochemical, small-molecule microarray, fluorescence 635/667 (AID 1087); conditions: higher = more signal;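 further: score merges spot fluorescence at 667nm with spot signal to noise ratio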

Sequence of Pro-neuregulin-1, membrane-bound isoform (Homo sapiens) (Q02297 whole entry, looked up, the tested form may be a part, canonical isoform): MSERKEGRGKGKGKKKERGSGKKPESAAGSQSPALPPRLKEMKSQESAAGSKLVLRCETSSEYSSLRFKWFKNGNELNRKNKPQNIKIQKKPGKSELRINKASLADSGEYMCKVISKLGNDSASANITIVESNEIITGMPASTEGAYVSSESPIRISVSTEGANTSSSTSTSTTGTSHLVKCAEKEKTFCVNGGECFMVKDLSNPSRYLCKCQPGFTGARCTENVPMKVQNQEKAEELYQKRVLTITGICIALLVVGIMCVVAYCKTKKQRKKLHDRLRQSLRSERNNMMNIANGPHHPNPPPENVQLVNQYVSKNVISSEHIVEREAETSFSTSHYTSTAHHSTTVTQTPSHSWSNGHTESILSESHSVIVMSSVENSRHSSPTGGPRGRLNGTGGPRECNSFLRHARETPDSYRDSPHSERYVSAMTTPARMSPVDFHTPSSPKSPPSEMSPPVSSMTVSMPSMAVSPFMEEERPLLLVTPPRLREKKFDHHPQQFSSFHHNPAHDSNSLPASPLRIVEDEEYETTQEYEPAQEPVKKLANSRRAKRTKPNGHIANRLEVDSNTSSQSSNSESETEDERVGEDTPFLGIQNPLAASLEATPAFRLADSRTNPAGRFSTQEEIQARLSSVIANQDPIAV
Sequence of Neurogenic locus notch homolog protein 2 (Homo sapiens) (Q04721 whole entry, looked up, canonical isoform): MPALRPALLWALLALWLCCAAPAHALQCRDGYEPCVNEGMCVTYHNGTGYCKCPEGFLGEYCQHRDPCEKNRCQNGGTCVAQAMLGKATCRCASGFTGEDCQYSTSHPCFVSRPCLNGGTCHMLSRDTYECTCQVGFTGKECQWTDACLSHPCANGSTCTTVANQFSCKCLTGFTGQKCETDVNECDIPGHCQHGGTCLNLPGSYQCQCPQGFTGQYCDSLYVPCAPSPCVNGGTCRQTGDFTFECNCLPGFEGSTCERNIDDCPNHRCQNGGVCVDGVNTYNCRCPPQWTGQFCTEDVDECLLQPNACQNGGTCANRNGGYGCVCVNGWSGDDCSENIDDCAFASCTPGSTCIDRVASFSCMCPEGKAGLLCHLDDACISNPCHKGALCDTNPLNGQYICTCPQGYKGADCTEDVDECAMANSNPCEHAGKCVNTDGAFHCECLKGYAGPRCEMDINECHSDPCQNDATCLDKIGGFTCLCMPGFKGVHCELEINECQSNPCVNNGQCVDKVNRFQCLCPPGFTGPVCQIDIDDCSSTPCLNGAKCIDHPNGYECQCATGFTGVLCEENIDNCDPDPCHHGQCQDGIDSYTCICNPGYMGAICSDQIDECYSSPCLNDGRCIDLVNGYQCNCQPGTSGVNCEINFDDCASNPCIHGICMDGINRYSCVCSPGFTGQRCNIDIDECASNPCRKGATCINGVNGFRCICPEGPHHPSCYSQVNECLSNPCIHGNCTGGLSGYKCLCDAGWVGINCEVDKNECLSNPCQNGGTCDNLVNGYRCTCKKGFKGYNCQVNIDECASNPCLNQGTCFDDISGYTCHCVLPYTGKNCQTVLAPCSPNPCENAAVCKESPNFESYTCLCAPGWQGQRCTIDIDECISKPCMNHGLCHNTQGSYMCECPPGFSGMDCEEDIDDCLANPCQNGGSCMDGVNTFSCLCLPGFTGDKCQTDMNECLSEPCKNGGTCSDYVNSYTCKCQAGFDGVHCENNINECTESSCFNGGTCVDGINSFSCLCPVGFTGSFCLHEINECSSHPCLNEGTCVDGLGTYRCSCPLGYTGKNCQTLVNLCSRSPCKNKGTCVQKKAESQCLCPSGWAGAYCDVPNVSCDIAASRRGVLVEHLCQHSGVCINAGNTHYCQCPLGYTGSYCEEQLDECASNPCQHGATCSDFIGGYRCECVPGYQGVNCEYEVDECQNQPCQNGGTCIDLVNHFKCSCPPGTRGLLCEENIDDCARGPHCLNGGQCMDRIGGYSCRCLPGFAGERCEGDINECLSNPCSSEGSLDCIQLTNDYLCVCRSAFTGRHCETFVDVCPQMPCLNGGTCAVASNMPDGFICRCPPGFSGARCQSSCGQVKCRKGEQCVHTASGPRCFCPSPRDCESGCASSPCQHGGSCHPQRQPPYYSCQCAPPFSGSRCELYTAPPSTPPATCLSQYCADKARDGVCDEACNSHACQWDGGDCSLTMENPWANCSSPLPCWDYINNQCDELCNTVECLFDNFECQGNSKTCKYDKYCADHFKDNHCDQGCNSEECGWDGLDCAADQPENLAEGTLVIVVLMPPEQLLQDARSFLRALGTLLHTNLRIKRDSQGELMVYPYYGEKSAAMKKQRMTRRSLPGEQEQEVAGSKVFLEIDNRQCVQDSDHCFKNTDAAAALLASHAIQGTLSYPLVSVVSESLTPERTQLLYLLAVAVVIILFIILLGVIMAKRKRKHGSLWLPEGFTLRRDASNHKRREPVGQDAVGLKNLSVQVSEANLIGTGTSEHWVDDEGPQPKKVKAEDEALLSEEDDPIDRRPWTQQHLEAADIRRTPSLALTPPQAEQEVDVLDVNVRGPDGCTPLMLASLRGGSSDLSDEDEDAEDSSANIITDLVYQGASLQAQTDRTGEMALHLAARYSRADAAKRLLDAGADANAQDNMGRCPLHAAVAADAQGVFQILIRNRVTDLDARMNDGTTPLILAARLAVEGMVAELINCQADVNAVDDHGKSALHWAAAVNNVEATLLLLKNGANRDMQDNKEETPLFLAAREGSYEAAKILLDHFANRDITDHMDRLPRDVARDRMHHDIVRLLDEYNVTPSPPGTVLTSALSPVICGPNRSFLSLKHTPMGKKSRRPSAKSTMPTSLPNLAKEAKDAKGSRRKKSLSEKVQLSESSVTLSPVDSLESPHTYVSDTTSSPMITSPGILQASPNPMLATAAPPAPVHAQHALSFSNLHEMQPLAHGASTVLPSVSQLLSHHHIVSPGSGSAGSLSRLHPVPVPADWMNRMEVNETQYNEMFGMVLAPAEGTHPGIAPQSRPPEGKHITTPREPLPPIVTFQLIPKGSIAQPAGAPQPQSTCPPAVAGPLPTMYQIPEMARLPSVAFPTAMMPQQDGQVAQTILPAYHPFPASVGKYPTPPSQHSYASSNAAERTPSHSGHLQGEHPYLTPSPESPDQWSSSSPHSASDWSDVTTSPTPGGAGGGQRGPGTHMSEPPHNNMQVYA

CO[C@H]1COC(=O)[C@@H](C)COC(=O)[C@H](C)NC(=O)CC=C[C@H]1C
composite z-score [1]: -0.451
composite z-score [2]: 1.18
composite z-score [3]: -0.0354
composite z-score [4]: 0.222
composite z-score [5]: 0.0126
composite z-score [6]: -0.521
composite z-score [7]: 0.734
z-score [8]: -0.53 (inactive)
composite z-score [9]: 0.101
composite z-score [10]: -0.0557

COC(=O)C1=C(C)N(Cc2ccccc2)[C@]23O[C@](C(=O)OC)(C(=O)N2[C@@H]1c1ccccc1)C(C(=O)OC)=C3C(=O)OC
composite z-score [1]: -0.309
composite z-score [2]: 0.458
composite z-score [3]: -0.0232
composite z-score [4]: 1.1
composite z-score [5]: 0.926
composite z-score [6]: 0.435
composite z-score [7]: 1.21
z-score [8]: -1.51 (inactive)
composite z-score [9]: 0.294
composite z-score [10]: -0.0003

O=c1n(-c2ccccc2)c(=O)n2n1CC[C@@H]1C(=NOCc3ccccc3)[C@H]3O[C@H]3[C@@H](O)[C@@H]12
composite z-score [1]: -0.489
composite z-score [2]: -0.285
composite z-score [3]: -0.0494
composite z-score [4]: 0.472
composite z-score [5]: -0.267
composite z-score [6]: -0.0644
composite z-score [7]: -0.338
z-score [8]: -0.354 (inactive)
composite z-score [9]: -0.0869
composite z-score [10]: -0.284

CON=C(C)CCC(=O)OC[C@H]1O[C@H](c2ccccc2)C=C[C@@H]1Oc1ccc(OC)cc1
composite z-score [1]: -0.0269
composite z-score [2]: 0.0837
composite z-score [3]: -0.0504
composite z-score [4]: 0.111
composite z-score [5]: -0.272
composite z-score [6]: -0.351
composite z-score [7]: -0.0622
z-score [8]: 1.89 (inactive)
composite z-score [9]: 0.308
composite z-score [10]: -0.131

CC(=O)OC[C@H]1OC(ON=CC[C@@H]2C=C[C@H](OC(C)=O)[C@@H](COC(C)=O)O2)[C@H](OC(C)=O)[C@@H](OC(C)=O)[C@@H]1OC(C)=O (stereo not given in full)
composite z-score [1]: -0.314
composite z-score [2]: 0.585
composite z-score [3]: -0.076
composite z-score [4]: 0.398
composite z-score [5]: 0.94
composite z-score [6]: -0.555
composite z-score [7]: -0.595
z-score [8]: -0.0946 (inactive)
composite z-score [9]: 0.52
composite z-score [10]: 0.0972

CC(CCN1CCCCc2nc(C)c(C)cc21)=NOC[C@@H](O)COCc1ccco1
composite z-score [1]: -0.471
composite z-score [2]: 2.6
composite z-score [3]: -0.242
composite z-score [4]: 0.0106
composite z-score [5]: 0.296
composite z-score [6]: -1.03
composite z-score [7]: 0.298
z-score [8]: -0.0255 (inactive)
composite z-score [9]: 0.193
composite z-score [10]: 0.259

COC(=O)[C@H](C)NC(=O)CCC1CC(OC(=O)NCCc2ccc(F)cc2)CC2(CCCC(COC(=O)NCCC(C)C)O2)O1 (stereo not given in full)
composite z-score [1]: -0.279
composite z-score [2]: -0.0132
composite z-score [3]: -0.0407
composite z-score [4]: 1.11
composite z-score [5]: 0.824
composite z-score [6]: 1.26
composite z-score [7]: 0.888
z-score [8]: 0.033 (inactive)
composite z-score [9]: 0.281
composite z-score [10]: -0.13

CCC1=NOC(CCC2CC(OC(=O)NCc3cccc4c3OCO4)CC3(CCCC(COC(=O)NCCc4ccccc4OC)O3)O2)C1 (stereo not given)
composite z-score [1]: -0.173
composite z-score [2]: 0.13
composite z-score [3]: -0.0466
composite z-score [4]: 0.504
composite z-score [5]: 0.608
composite z-score [6]: 0.796
composite z-score [7]: 0.793
z-score [8]: 1.02 (inactive)
composite z-score [9]: 0.243
composite z-score [10]: -0.151

COc1cccc([C@H]2Oc3ccc(OC)cc3C(=NOC[C@@H](C)[C@H](OCc3ccccc3)C(C)C)[C@@H]2O)c1
composite z-score [1]: -0.108
composite z-score [2]: 0.435
composite z-score [3]: -0.004
composite z-score [4]: 0.431
composite z-score [5]: 0.203
composite z-score [6]: -0.201
composite z-score [7]: 0.686
z-score [8]: 3.29 (inactive)
composite z-score [9]: 1.33
composite z-score [10]: 0.0274

CC(=O)O[C@H]1C2=CO[C@H](C)[C@H]3[C@H]4C5=C([C@H](O)[C@H]6O[C@H]6C5=O)[C@H](OC4C)[C@@]23C(=O)[C@@H]2O[C@@H]21 (stereo not given in full)
composite z-score [1]: -0.186
composite z-score [2]: 0.0382
composite z-score [3]: -0.0724
composite z-score [4]: 0.705
composite z-score [5]: 0.673
composite z-score [6]: 0.435
composite z-score [7]: 1.01
z-score [8]: -3.35 (inactive)
composite z-score [9]: 0.163
composite z-score [10]: 0.154

Cc1ccc(S(=O)(=O)N[C@H]2COC(=O)CC=C[C@H](C)[C@@H](NS(=O)(=O)c3ccc(C)cc3)COC(=O)CC=C[C@@H]2C)cc1
composite z-score [1]: -0.546
composite z-score [2]: 0.391
composite z-score [3]: 0.16
composite z-score [4]: 0.395
composite z-score [5]: 0.434
composite z-score [6]: -0.107
composite z-score [7]: 0.0446
z-score [8]: 1.41 (inactive)
composite z-score [9]: -0.118
composite z-score [10]: 0.166

COC(=O)CC=C[C@@H](C)[C@@H](C=NO[C@H](C)c1cn([C@@H]2COC[C@H]2O)nn1)NS(=O)(=O)c1ccc(C)cc1
composite z-score [1]: -0.279
composite z-score [2]: 0.612
composite z-score [3]: -0.0027
composite z-score [4]: 0.575
composite z-score [5]: 0.283
composite z-score [6]: 0.0806
composite z-score [7]: 0.928
z-score [8]: -1.24 (inactive)
composite z-score [9]: 0.374
composite z-score [10]: -0.166

CO[C@H]1COC(=O)CCC[C@@H](C)[C@H](OC)COC(=O)[C@@H]2CCCN2C(=O)CC=C[C@@H]1C
composite z-score [1]: -0.442
composite z-score [2]: 2.09
composite z-score [3]: -0.294
composite z-score [4]: -0.142
composite z-score [5]: -0.164
composite z-score [6]: -0.508
composite z-score [7]: 0.505
z-score [8]: 0.362 (inactive)
composite z-score [9]: -0.194
composite z-score [10]: 0.113
